Measurements reported in PubChem BioAssay AID1159580 (chemical genetic matrix, 2015).
The whole screen tested about 5,500 compounds, of which about 2,000 (36%) were called active. Inconclusive results (about 18%) are left out. Rule as the data show it: active = normalized growth mostly below about 0.91 (no sharp cut-off); inconclusive = no clear call, values can overlap the other calls; inactive = mostly above about 0.92. The list shows a part of the results.

Assay: chemical genetic growth profiling, strain panel (AID 1159580);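 also: tested at 20 µM; growth read once vehicle control cultures reached saturation at 30 °C; 1 = growth at the plate median or of vehicle wells; lower values mean less growth of the strain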
Details: S. cerevisiae deletion strains, growth OD

Measured: normalized growth

OCC(O)Cc1ccc2c(c1)OCO2 (stereo not drawn)
inactive: locus YAL013W, strain DEP1, stronger effect = lower value 1.02 | locus YAL021C, strain ccr4, stronger effect = lower value 1.02 | locus YAL026C, strain drs2, stronger effect = lower value 0.985 | locus YAL030W, strain snc1, stronger effect = lower value 1 | locus YBL061C, strain skt5, stronger effect = lower value 0.997 | locus YBR009C, strain hhf1, stronger effect = lower value 1.01 | locus YBR021W, strain FUR4, stronger effect = lower value 1.02 | locus YBR023C, strain chs3, stronger effect = lower value 1.01 | locus YBR171W, strain sec66, stronger effect = lower value 1.01 | locus YBR229C, strain ROT2, stronger effect = lower value 1.01 | locus YBR231C, strain swc5, stronger effect = lower value 0.992 | locus YBR279W, strain paf1, stronger effect = lower value 1 | locus YCL011C, strain gbp2, stronger effect = lower value 1 | locus YCL016C, strain dcc1, stronger effect = lower value 1 | locus YCL029C, strain bik1, stronger effect = lower value 0.997 | locus YCL069W, strain vba3, stronger effect = lower value 0.981 | locus YCR088W, strain abp1, stronger effect = lower value 0.993 | locus YDL005C, strain med2, stronger effect = lower value 0.999 | locus YDL035C, strain GPR1, stronger effect = lower value 1.02 | locus YDL040C, strain nat1, stronger effect = lower value 0.998 | locus YDL074C, strain BRE1, stronger effect = lower value 1.05 | locus YDL101C, strain DUN1, stronger effect = lower value 1.02 | locus YDL134C, strain PPH21, stronger effect = lower value 1.01 | locus YDL185W, strain tfp1, stronger effect = lower value 0.999 | locus YDL192W, strain arf1, stronger effect = lower value 0.999 | locus YDR001C, strain nth1, stronger effect = lower value 0.997 | locus YDR069C, strain doa4, stronger effect = lower value 0.979 | locus YDR101C, strain arx1, stronger effect = lower value 0.989 | locus YDR137W, strain rgp1, stronger effect = lower value 0.993 | locus YDR150W, strain NUM1, stronger effect = lower value 1.02 | locus YDR159W, strain sac3, stronger effect = lower value 0.971 | locus YDR162C, strain NBP2, stronger effect = lower value 1.03 | locus YDR195W, strain ref2 0.966 | locus YDR297W, strain sur2, stronger effect = lower value 1.01 | locus YDR318W, strain mcm21, stronger effect = lower value 0.991 | locus YDR334W, strain swr1, stronger effect = lower value 1 | locus YDR335W, strain msn5, stronger effect = lower value 0.996 | locus YDR388W, stronger effect = lower value 1 | locus YDR392W, strain spt3, stronger effect = lower value 1.02 | locus YDR502C, strain sam2, stronger effect = lower value 1 | locus YEL003W, strain gim4, stronger effect = lower value 1.01 | locus YEL037C, strain rad23, stronger effect = lower value 1.01 | locus YEL061C, strain CIN8 (second series), stronger effect = lower value 1 | locus YEL061C, strain CIN8, stronger effect = lower value 1.01 | locus YER015W, strain faa2, stronger effect = lower value 1 | locus YER016W, strain bim1, stronger effect = lower value 1 | locus YER110C, stronger effect = lower value 0.996 | locus YER111C, strain swi4, stronger effect = lower value 0.997 | locus YER155C, strain BEM2 (second series), stronger effect = lower value 0.993 | locus YER155C, strain BEM2, stronger effect = lower value 1.01 | locus YER167W, strain BCK2, stronger effect = lower value 1.01 | locus YFR010W, strain ubp6, stronger effect = lower value 1.01 | locus YGL078C, strain dbp3, stronger effect = lower value 1 | locus YGL086W, strain mad1, stronger effect = lower value 0.993 | locus YGL167C, strain pmr1, stronger effect = lower value 1 | locus YGL173C, strain kem1, stronger effect = lower value 0.991 | locus YGL227W, strain vid30, stronger effect = lower value 0.985 | locus YGL240W, strain doc1, stronger effect = lower value 0.984 | locus YGL248W, strain PDE1, stronger effect = lower value 1.01 | locus YGL253W, strain hxk2, stronger effect = lower value 1 | locus YGR078C, strain PAC10, stronger effect = lower value 1.02 | locus YGR135W, strain pre9, stronger effect = lower value 1.01 | locus YGR229C, strain SMI1, stronger effect = lower value 1.02 | locus YGR252W, strain gcn5, stronger effect = lower value 1 | locus YHR013C, strain ard1, stronger effect = lower value 1.01 | locus YHR027C, strain rpn1, stronger effect = lower value 1 | locus YHR030C, strain SLT2, stronger effect = lower value 1.01 | locus YHR079C, strain IRE1 (second series), stronger effect = lower value 0.991 | locus YHR094C, strain hxt1, stronger effect = lower value 0.999 | locus YHR129C, strain ARP1, stronger effect = lower value 1.01 | locus YHR142W, strain chs7, stronger effect = lower value 1.01 | locus YHR200W, strain rpn10, stronger effect = lower value 1 | locus YIL066C, strain RNR3, stronger effect = lower value 1.02 | locus YIL073C, strain SPO22, stronger effect = lower value 1.04 | locus YIL125W, strain kgd1, stronger effect = lower value 1.02 | locus YIR030C, strain dcg1, stronger effect = lower value 1 | locus YJL092W, strain hpr5, stronger effect = lower value 0.998 | locus YJL095W, strain BCK1 (second series), stronger effect = lower value 1 | locus YJL095W, strain BCK1, stronger effect = lower value 1.04 | locus YJL115W, strain asf1, stronger effect = lower value 1 | locus YJL129C, strain trk1, stronger effect = lower value 0.989 | locus YJL134W, strain LCB3, stronger effect = lower value 1.01 | locus YJL154C, strain vps35, stronger effect = lower value 1 | locus YJL164C, strain tpk1, stronger effect = lower value 1.01 | locus YJL166W, strain qcr8, stronger effect = lower value 1.02 | locus YJL168C, strain set2, stronger effect = lower value 0.994 | locus YJL187C, strain SWE1 (second series), stronger effect = lower value 1.03 | locus YJL187C, strain SWE1, stronger effect = lower value 0.982
